High-throughput results as filed in PubChem.
Sm TGR block: inhibitors of Schistosoma mansoni thioredoxin glutathione reductase. 360,000 compounds, 3% hits. purified TGR, DTNB reduction, TNB absorbance 405 nm. Potency, µM (highest dose often 114 µM), inactives show top-dose activity change, negative = inhibition, usual class: inhibitors. AID 485364. Q962Y6; further: potency means the concentration at half of the fitted maximal effect; on the % scale 0 is the no-effect control and ±100 the full control effect; nearly all actives have a fitted effect of over 60% in size
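Kinetic colorimetric format: TGR-catalysed, NADPH-driven DTNB reduction monitored via TNB absorbance. Enzyme dispensed at 20 nM; compound exposure 15 min at room temperature before reaction start.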
Pf growth 96h: P. falciparum growth inhibition at 96 hours | P. falciparum luciferase reporter growth, 96 h | Potency, µM (highest dose often 28.7 µM), without a hit: at the top dose activity change, negative = inhibition, most hits filed as inhibitors | 320,000 compounds, 6.9% hits; further: potency means the concentration at half of the fitted maximal effect; on the % scale 0 is the no-effect control and ±100 the full control effect
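P. falciparum expressing integrated firefly luciferase grown in erythrocytes (2% hematocrit, 0.05% parasitemia final) with compounds for 96 hours at 37 C, 5% CO2. Growth inhibition read as loss of luminescence after adding luciferase detection reagent.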
NS1 function inh: blocks influenza NS1 protein function; 270,000 compounds, 0.4% hits; AID 2326; Potency, µM (doses to about 46.1 µM), for inactives: top-dose activity, positive = more growth; calls by dose curve; further: potency means the concentration at half of the fitted maximal effect; actives are rising curves; nearly all actives have a fitted effect of over 50% in size
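A cell-based growth assay was used: compounds that relieve NS1-induced slow growth of budding yeast raise OD600. Assay medium was yeast nitrogen base with ammonium sulphate and -URA supplement, pH 6.0, with 2% galactose.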
Cycloheximide cs: affects cycloheximide protein synthesis inhibition readout, counter-screen. cell reporter, cycloheximide protein synthesis inhibition counterscreen. max response, %. 300,000 compounds, 12% hits; in the data active means max response mostly above about 13%, no sharp cut-off; inactive means mostly below about 14%; further: read at 38.3 µM for the half of the compounds with a filed dose; 0% is about no effect
Pf growth 48h: inhibits P. falciparum growth in the first generation, 48 h; P. falciparum luciferase growth in erythrocytes, 48 h; Potency, µM (titrated, usually from 28.7 µM), without a hit: top-dose activity change, negative = inhibition, most hits filed as inhibitors; 310,000 compounds, 5.9% hits; AID 504832; further: potency means the concentration at half of the fitted maximal effect; on the % scale 0 is the no-effect control and ±100 the full control effect
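Compounds are pin-transferred into medium, infected erythrocytes (2% hematocrit, 0.1% parasitemia final) are added, and plates sit one parasite generation at 37 C in 5% CO2. Detection reagent is then added and luminescence measured.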
Shiga inhibitor: Shiga toxin inhibition; AID 2315; Vero cells, Shiga toxin protein synthesis inhibition reporter; inhibition, % at 38.7 µM; 290,000 compounds, 9.2% hits; in the data active means inhibition mostly above about 28%, no sharp cut-off; inactive means mostly below about 43%; further: 0% is about no effect
* hit, by the source's call; i = inactive; u = inconclusive; x = not tested or not shown; [ ] = dose if it differs, or a comment. Sampled rows, rich in hits. Any-hit rate of the full collection: about 21%. Unless noted, the call rests on the fitted dose curve; in most records, active means well fitted curve in the direction sought with a large enough effect; inconclusive means small, poorly fitted or top-dose-only effect, or another doubt; inactive means no such curve, though single readings can be large; an effect the other way counts as inactive or inconclusive.

SMILES	Sm TGR block	Pf growth 96h	NS1 function inh	Cycloheximide cs	Pf growth 48h	Shiga inhibitor
O=C(O)c1cc([N+](=O)[O-])ccc1NCc1ccccn1	-27%	43%	x	x	16%	x
COc1ccc(C(=O)N/C(=C\c2cccc3ccccc23)C(=O)N2CCN(C)CC2)cc1	-16%	u	x	x	u	x
O=C(NCc1ccco1)c1nc2ccccc2s1	3%	x	-84%	23*	65%	77*
COc1ccc(NC(=O)CSc2ncc3c(n2)-c2cc(Cl)ccc2N(Cc2ccccc2F)S3(=O)=O)cc1	-20%	x	x	x	x	x
COc1cc(NC(=O)c2cc(S(=O)(=O)N3CCC(C)CC3)cn2C)cc(OC)c1OC	4%	x	x	x	x	x
CCCCn1c(=S)[nH]c2ccc(N3CCOCC3)cc2c1=O	-3%	8.3µM*	x	17	u	-3
CCN1CCN(Cc2ccc(NC(=O)c3ccc(C)c(NC(=O)c4cc(-c5ccc(Br)cc5)n[nH]4)c3)cc2C(F)(F)F)CC1	7%	1.9µM*	11%	-2	1µM*	-3
O=C(NC(=S)Nc1cccc2ncccc12)c1cccs1	4µM*	23%	19%	6	59%	-6
Cc1cc(/C=C2/C(=O)N(C)C(=S)N2C)ccc1N1CCCC1	-23%	21%	2%	32*	-11%	93*
Cc1cc(C)c(NC(=O)CSc2ccc(-c3cccnc3)nn2)c(C)c1	0%	u	x	0	13%	-7
O=C(Oc1ccc(-c2nnco2)cc1)c1ccco1	-22%	38%	x	x	7%	x
O=C(C1CCN(S(=O)(=O)c2ccccc2F)CC1)N1CCCC1	3%	4%	x	x	8%	x
O=c1c(-c2ccc(Cl)cc2)coc2c(CN3CCOCC3)c(O)ccc12	0%	10µM*	u	17	8.3µM*	23
O=C(O)C1CCCN(S(=O)(=O)c2ccc(-c3ccc(=O)[nH]n3)s2)C1 (configuration not stated)	1%	u	-9%	-1	10%	-6
Cc1ccc(S(=O)(=O)Nc2ccc(-c3nc4ccc(C)cc4s3)cc2)cc1	1%	48%	19%	-3	50%	2
CCOc1ccc2nc(SCC(=O)Nc3cccc(S(=O)(=O)NC4=NCCCCC4)c3)[nH]c2c1	1%	u	x	-1	12µM*	30
Cc1ccc(C(=O)CNc2cccc([N+](=O)[O-])c2)cc1	6%	12%	x	38*	62%	90*
CCC(C)n1c(SCC(=O)NC2CCCC2)nc2ccccc2c1=O (configuration not stated)	-6%	u	x	x	12µM*	x
O=C(c1ccccc1)c1ccc2c(c1)OCCOCCOCCOCCO2	11%	5%	4%	8	18%	22
C=CCC1(CC=C)CCCN1C(=O)c1cc(COc2ccccc2SC)on1	6%	-12%	-30%	6	15µM*	-7
CC1=C(c2ccc(C)c(C)c2)S(=O)(=O)N(Cc2ccc(C(=O)NCc3cccc(C)c3)cc2)C1=O	0%	x	x	x	x	x
COc1ccc(OC)c(NC(=O)CCNC(=O)c2ccco2)c1	-4%	-10%	15%	1	-15%	-4
CCOc1ccc(NC(=O)c2ccccc2OCC(=O)c2ccccc2)cc1	62%	u	8%	48*	x	52
COc1ccc(/C=C/c2nc3ccccc3c(=O)n2-c2cccc(C(F)(F)F)c2)cc1	2%	x	x	x	x	x
CC(=O)Nc1ccc(C(=O)N(C)C(C(=O)Nc2ccccc2)c2ccccn2)cc1 (configuration not stated)	1%	-6%	-32%	-3	0%	2
SMILES	Sm TGR block	Pf growth 96h	NS1 function inh	Cycloheximide cs	Pf growth 48h	Shiga inhibitor
Cc1ccc(CNC(=O)c2cnc3c(-c4ccc(F)cc4)c(C)nn3c2C)o1	-3%	x	x	x	x	x
C=CCn1c(SCC(=O)Nc2ccc(-c3nc4ccc(C)cc4s3)cc2)nnc1-c1ccncc1	0%	u	-1%	19*	127%	39
Cc1cccc(CSCCNC(=O)CN(c2ccccc2)S(=O)(=O)N(C)C)c1	7%	x	x	x	x	x
Cc1ccc(N2C(=O)c3ccccc3C2Nc2ccc(S(=O)(=O)N3CCOCC3)cc2)nc1 (configuration not stated)	-18%	2%	2%	7	x	-6
CC(C)(C)OC(=O)N1CCC[C@H]1c1nnc(SC/C=C/c2ccccc2)o1	u	u	-41%	3	10µM*	29
COc1ccc(C(=O)Nc2ccc(S(=O)(=O)N3CCCCC3)cc2)cc1OC	0%	36%	-46%	-1	-21%	-6
Cc1ccc(OCCNC(=O)c2ccc(C)cc2)cc1	14%	u	-9%	46*	-2%	79*
COc1ccc(-c2csc(NC(=O)c3cc(-c4cccs4)nc4ccccc34)n2)c(OC)c1	6%	u	26%	-1	u	11
Cc1ccc(-c2cc(C(=O)N3CCN(c4ncccn4)CC3)c3cc(Br)ccc3n2)o1	7.1µM*	223%	10%	14	u	24
O=C(NCc1ccc(F)cc1)c1ccc2c(c1)N(Cc1c(F)cccc1Cl)C(=O)CS2	2%	x	x	x	x	x
CC1CCC(C(C)C)C(OCC[N+](C)(C)C)C1 (configuration not stated)	-2%	15%	0%	-3	3.7µM*	-9
Cc1ccc(CNC(=O)Nc2ccccc2)c(C)c1	-11%	94%	-4%	31*	62%	64*
CC(=O)NS(=O)(=O)c1ccc(NC(=O)CN2C(=O)C3C4C=CC(C4)C3C2=O)cc1 (configuration not stated)	4%	-25%	6%	-1	7%	-8
COc1cccc2sc(/N=C/N(C)C)nc12	-2%	42%	2%	10*	66%	50*
O=C1N(Cc2cccc(Cl)c2)C[C@@H]2C[C@@H](c3ccsc3)N3CCC[C@@]123	u	5%	1%	-1	8.3µM*	-9
COc1ccc(C(=O)c2coc3ccc(O)c(CN4CCCCC4)c23)cc1	-5%	57%	-16%	23	7.4µM*	42
O=C(O)c1ccc(N/N=C/c2ccc(OC(=O)c3cccc(Cl)c3)cc2)cc1	3%	241%	-2%	37*	-7%	75*
CC(=O)OCCNc1cc(SCc2ccco2)c2nonc2c1[N+](=O)[O-]	21%	6%	-7%	-5	4%	-11
Cc1cccc(C)c1NC(=O)CN1CCN(CC(=O)NCC2(N3CCCCC3)CCCCC2)CC1	1%	2%	x	x	u	x
CC(C)(C)c1ccc(C(=O)N/C(=C\c2ccco2)C(=O)Nc2ccccc2C(=O)O)cc1	40µM*	12%	u	31*	13%	60*
C(=N\Nc1nc2ccccc2[nH]1)/c1cccc2nccnc12	5%	u	-3%	31*	u	29
CCc1ccc(NC(=O)Cn2c(=O)n(Cc3nc(-c4ccccc4)no3)c(=O)c3cc4c(cc32)OCO4)cc1	-7%	x	x	x	x	x
